High-throughput results as filed in PubChem BioAssay.
NTMT1 inhibitor: Primary qHTS for Inhibitors of N-terminal methyltransferase 1 (NTMT1): MTaseGlo Assay | N-terminal Xaa-Pro-Lys N-methyltransferase 1 (Homo sapiens), Q9BV86 | NTMT1 MTase-Glo SAH luminescence, purified enzyme | Potency, µM (top dose mostly 114 µM), without a hit: at the top dose activity change, negative = inhibition, hits mostly inhibitors | 2.5% of 59,000 active;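 also: potency is read from the fitted curve at half-maximal effect; plate controls were DMSO vehicle for no effect and no enzyme for full effect; nearly all actives have a fitted effect of over 65% in size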
Target sequence (Q9BV86 whole entry, looked up): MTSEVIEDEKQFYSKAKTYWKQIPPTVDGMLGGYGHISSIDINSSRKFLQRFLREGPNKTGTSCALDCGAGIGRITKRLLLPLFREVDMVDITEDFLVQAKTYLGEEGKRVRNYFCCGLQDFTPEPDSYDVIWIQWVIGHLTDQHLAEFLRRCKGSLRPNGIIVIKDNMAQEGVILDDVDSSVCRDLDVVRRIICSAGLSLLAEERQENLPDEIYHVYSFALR
OvCa metastasis: Primary qHTS assay for Inhibitors of ovarian cancer metastasis using an organotypic tumor microenvironment (TME) model; Potency, µM (titrated, usually from 45.8 µM), for inactives: at the top dose activity change, negative = inhibition, hits mostly inhibitors; AID 1963576, 2024; SKOV3ip1-GFP adhesion/invasion on 3D omental model, fluorescence; 0.1% of 46,000 active;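 also: potency is read from the fitted curve at half-maximal effect; plate controls were DMSO wells for no effect and tomatine positive control wells for full effect; nearly all actives have a fitted effect of over 65% in size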
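qHTS, 4-pt dose (0.36-46 umol/L); SKOV3ip1-GFP, 1,200 cells/well, no FBS; primary omental fibroblast/mesothelial co-culture 48 h pre-grown; 2 h RT + 16 h 37 C; PBS wash, 4% PFA; GFP count 488/509 nm.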
GPR32 ag: qHTS for Agonists of Human Resolvin D1 Receptor DRV1; 2.5% of 48,000 active; AID 1346428, 2018; activation, % at 76.9 µM; Probable G-protein coupled receptor 32 (Homo sapiens), O75388; CHO-K1 GPR32 beta-arrestin PathHunter luminescence, 90 min; zero percent set by DMSO-only wells;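 active = activation of at least 60% and not above a set upper limit, about 1 call in 100 departs from these limits; inconclusive = activation of 40% to 60%, or above that upper limit; inactive = activation under 40%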; also: 0% is about no effect
Target sequence (O75388 whole entry, looked up): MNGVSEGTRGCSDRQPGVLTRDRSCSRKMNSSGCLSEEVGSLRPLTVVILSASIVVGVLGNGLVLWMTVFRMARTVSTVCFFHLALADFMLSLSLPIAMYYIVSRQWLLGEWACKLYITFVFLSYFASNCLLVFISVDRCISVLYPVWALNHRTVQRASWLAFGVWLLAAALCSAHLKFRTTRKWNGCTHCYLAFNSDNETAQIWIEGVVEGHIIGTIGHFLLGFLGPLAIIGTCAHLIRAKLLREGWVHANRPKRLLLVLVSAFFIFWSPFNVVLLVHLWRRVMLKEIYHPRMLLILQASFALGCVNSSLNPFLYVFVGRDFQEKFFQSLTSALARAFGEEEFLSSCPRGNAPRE
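Step 1: seed CHO-K1 GPR32 beta-arrestin cells, 2,500/well, overnight at 37 °C. Step 2: add compounds, 90 min at 37 °C. Step 3: detection reagent, 1 h ambient, then luminescence.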
FH mod: Identification of activators of human fumarate hydratase by quantitative high-throughput screening | Fumarate hydratase, mitochondrial (Homo sapiens), P07954 | FH coupled MDH/diaphorase resazurin fluorescence, 15 min | Potency, µM (series often up to 79.9 µM), without a hit: at the top dose activity change, negative = inhibition, most hits filed as inhibitors | 0.22% of 54,000 active | AID 1347055, 2019; also: potency is read from the fitted curve at half-maximal effect; % is scaled to controls: 0 for no effect and ±100 for the full control effect; the screen sought activators but most active calls are inhibition curves; nearly all actives have a fitted effect of over 45% in size
* = called active by the depositor; i = inactive; ? = inconclusive; · = not tested or not shown; ! = not active in a repeat; [ ] = another dose, or the depositor's remark. Most compounds without a hit are left out; they make up all but 3.9% or so of the library. Unless noted, calls follow the shape of the dose curve; as a rule, active = well fitted curve in the direction sought with a large enough effect; inconclusive = small, poorly fitted or top-dose-only effect, or another doubt; inactive = no such curve, though single readings can be large; an effect the other way counts as inactive or inconclusive.

SMILES | NTMT1 inhibitor | OvCa metastasis | GPR32 ag | FH mod
CC(=O)O[C@H]1[C@H](C)[C@@H](O)[C@H]2[C@@H]1C=C(C(=O)O)[C@H]1C[C@@H]3[C@H]([C@H]21)[C@H]1C(=O)O[C@@H]2CC[C@@]3(C)O[C@]1(O)[C@@H]2C | -4.6%[29.8 µM] | · | · | 7.1%[53.3 µM]
O=C(O)c1cccc(NC(=O)c2cccc(S(=O)(=O)Nc3cccc(C(=O)O)c3)c2)c1 | 5.8% | i | -20.5 | 5.1%
C[C@H]1[C@H](C)C[C@@H](C(=O)O)C2CC[C@]3(C)C(=CC[C@@H]4[C@@]5(C)CC[C@H](O)C(C)(C)[C@@H]5CC[C@]43C)[C@@H]21 (some centres not stated) | 4.9%[57.5 µM] | · | · | -0.8%
O=C(Cn1c(SCC(=O)Nc2ccc(F)cc2)nc2ccccc21)NCc1ccc(F)cc1 | 1.9% | ? | ? | 0.9%
Cc1ccc(-n2ncc3c(N4CCN(Cc5ccccc5)CC4)ncnc32)cc1C | -2.1% | i | 75.3* | -14.9%
COc1ccc(Cn2c(C(=O)O)c(CNCc3cccs3)c3ccc(C)cc32)cc1 | 7.1% | -20.3% | ? | -12.3%
CN1CCCN(C(=O)c2cccc(-c3ccc(/C=C4\C(=O)Nc5ccc(Cl)cc54)o3)c2)CC1 | 7.94µM* | · | · | -28.7%
c1ccc(CN2CCC3(CCCc4ccccc43)CC2)cc1 | · | · | -23.0 | -19.2%[53.3 µM]
C/C=C/C1=CC2=C(CO1)C(=O)C(C)(O)C(OC(=O)c1c(C)cc(OC)cc1O)C2 (configuration not stated) | -9.3%[29.8 µM] | · | · | -0.1%[53.3 µM]
c1ccc(CNc2nc(NCc3ccccc3)c3ccccc3n2)cc1 | 44.7µM*! | -3.4% | · | 0.2%[53.3 µM]
Cc1cccc(-n2cnc3cc(C(=O)N4CCOCC4)ccc32)c1 | 36.6% | · | · | ·
Cc1ccc2c(CNCc3cccs3)c(C(=O)O)n(Cc3ccc(F)cc3)c2c1 | 17.6% | -6.0% | 91.9* | ?
Cc1cccc(/C=N/Nc2cc(N3CCOCC3)nc(OCCc3ccccn3)n2)c1 | -22.3% | · | · | ·
O=C(Cn1c(=O)nc(-c2ccccc2)c2cc(Cl)ccc21)NCCc1ccccc1 | 11.3% | 10.9% | -9.5 | -7.3%
O=C(NCCc1ccc(Cl)cc1)c1ccc2c(c1)N(Cc1ccc(F)cc1Cl)C(=O)CS2 | -6.0% | i | 9.0 | 2.8%
Cc1ccc(-c2cc(C(=O)Nc3ccc(-c4noc(=O)[nH]4)cc3)c3ccccc3n2)cc1C | 44.7µM* | · | · | ·
CCc1cccc(NC(=O)Nc2cn(C)c(=O)c3ccccc23)c1 | ? | i | -58.9 | ?
CC1=C(C(=O)OCc2ccc(C)cc2)C(c2ccccc2F)CC(=O)N1 (configuration not stated) | -8.6% | i | 66.8* | -23.2%
COc1ccc(OCC(=O)Nc2cc(-c3ccccc3F)nn2-c2ccccc2)cc1 | -1.1% | -11.0% | 90.7* | -6.3%
COc1c(Cl)cc(C(=O)Nc2cccc(-c3nc4ccccc4[nH]3)c2)cc1Cl | -1.6% | ? | 106.0* | -11.6%
O=C(/C=C\n1cnc(-c2cc(C(F)(F)F)cc(C(F)(F)F)c2)n1)N1CC(F)(F)C1 | ? | · | · | -4.7%
COc1ccccc1N(CC(=O)NCCSCc1ccccc1Cl)S(C)(=O)=O | -5.2% | i | 21.1 | 1.6%
Cc1nc2cccnc2n1C1CCN(C(=O)Nc2ccc(Cl)cc2)CC1 | 3.9% | i | 87.7* | -9.3%
Cc1ccc(NC(=O)Cn2c(=O)oc3cc(S(=O)(=O)N4CCCCC4)ccc32)c(Cl)c1 | -2.0% | -6.6% | 111.5* | -11.8%
CCOc1ccc(C(=O)Nc2ccc(-c3nc4cc(C(C)C)ccc4o3)cc2)cc1Cl | 13.3% | 2.2% | 84.0* | 14.7%
SMILES | NTMT1 inhibitor | OvCa metastasis | GPR32 ag | FH mod
CCOc1ccccc1C1CC(=O)NC(C)=C1C(=O)OC1CCCCCC1 (configuration not stated) | 0.4% | -25.4% | 39.2 | -18.7%
COc1cc2c(Nc3ccc(Br)cc3F)ncnc2cc1OCC1CCN(C)CC1 | 35.5µM*! | -10.3% | -4.0 | 1.7%
O=[S+]([O-])(Nc1ccc2ccccc2c1)c1ccc(NCc2ccc(Cl)cc2O)cc1 | 9.6% | · | · | ·
Oc1cccc(C(Nc2ccccn2)c2ccc3cccnc3c2O)c1Cl (configuration not stated) | · | -3.6% | 81.0* | ·
CCOC(=O)C1CCN(C(=O)C(C)(C)NC(=O)Nc2cccc(OC)c2)CC1 | 8.0%[57.5 µM] | · | · | ·
O=C(Nc1ccc2oc(-c3cccnc3)nc2c1)c1ccc(-c2cccc(Cl)c2)o1 | 25.1µM* | -16.4% | -14.2 | 2.3%
Cc1ccc(OCCn2c3c(c4ccccc42)CCN(C(=O)C2CCCCC2)C3)cc1 | 31.4% | · | · | ·
O=C(Nc1cccc(C(=O)Nc2ccc(S(=O)(=O)O)c3cc(S(=O)(=O)O)cc(S(=O)(=O)O)c23)c1)Nc1cccc(C(=O)Nc2ccc(S(=O)(=O)O)c3cc(S(=O)(=O)O)cc(S(=O)(=O)O)c23)c1 | · | · | 1.6 | 28.2µM*
CCc1ccccc1S(=O)(=O)Cc1ccc(C(=O)NCCc2ccc(Cl)cc2)o1 | -16.2% | 1.6% | 65.7* | ?
C/C=C(/C(=C/C)c1ccc(OC(C)=O)cc1)c1ccc(OC(C)=O)cc1 | 10.6%[57.5 µM] | · | 42.4 | 1.5%[53.3 µM]
Cc1cccc(NC(=O)COC(=O)CCCC2=NS(=O)(=O)c3ccccc3N2)c1 | ? | i | 13.1 | -10.4%
CC(=O)c1cccc(NC(=O)CCS(=O)(=O)c2ccc(Br)s2)c1 | 13.9% | -2.3% | 12.6 | -6.8%
Cc1ccc(NC(=O)CCS(=O)(=O)c2ccc(Br)s2)c(Br)c1 | -7.7% | 2.3% | 70.9* | -2.8%
O=C1c2ccccc2-[n+]2ccc3c([nH]c4ccccc43)c21 | 44.7µM* | 2.35µM* | · | 6.85µM*
COc1cccc(C2CC(=O)N3CN(C4CCCCC4)CSC3=C2C#N)c1 (configuration not stated) | 11.2µM* | -6.2% | ? | -23.1%
COc1cc(C(=O)NC2CCN(C)CC2)ccc1Nc1ncc2c(n1)N(C1CCCC1)CC(F)(F)C(=O)N2C | 28.2µM* | · | · | -1.6%
CCOC(=O)CSc1nc2ccc(NC(=O)c3cccc(F)c3)cc2s1 | 4.5% | -5.2% | 72.6* | -18.5%
Clc1cccc(-c2ccc3ncnc(NCc4cccs4)c3c2)c1 | -23.0% | · | · | ·
Cc1c(-c2ccccc2)oc2c(C(=O)OCCN3CCCCC3)cccc2c1=O | ? | · | ? | -3.1%[53.3 µM]
Cc1[nH]c2ccccc2c1CCNCc1ccc(/C=C/C(=O)NO)cc1 | 2.4% | · | · | 19.1%
N#Cc1c(-c2ccc(O)cc2)no[n+]1[O-] | -2.9% | · | · | ·
Cc1[nH]nc2ccc(-c3cncc(OC[C@@H](N)Cc4ccccc4)c3)cc12 | 25.1µM*! | 15.3% | · | ?
COc1ccc(C(=O)N2CCC(C(=O)Nc3ccccc3Cl)CC2)cc1 | 3.6% | 9.6% | -0.7 | -12.0%
CC1=C(C)C(=O)C(CCCCC#CCCCC#CCO)=C(C)C1=O | ? | · | -0.7 | 28.2µM*
Cc1cc(C)c(-c2csc(NC(=O)c3ccccc3)n2)c(C)c1 | 2.7%[57.5 µM] | · | · | -1.4%
Cc1nn(Cc2ccccc2Cl)c(C)c1NC(=O)c1cc(C(C)C)on1 | · | -0.9% | 86.1* | ·
Oc1cccc(-c2nc(N3CCOCC3)c3sccc3n2)c1 | 39.8µM* | · | · | 0.5%
